Source: PubChem BioAssay (Tox21)
Inconclusive results are not listed. Calls of active or inactive are those of the source. The call rests on the fitted dose curve.

The molecules below were run against Acetylcholinesterase (Homo sapiens) (UniProt P22303) (assay: Acetylcholinesterase (AChE) small molecule antagonists: fluorescence cell-based qHTS assay (AID 1347398; further: nearly all actives have a fitted effect of over 50% in size)). Details: SH-SY5Y cells; Potency: AChE activity; outcome: AChE activity; series mostly up to 115 µM; activity change, negative = inhibition: at the top concentration.
Acetylcholinesterase (Homo sapiens), sequence (P22303 whole entry, looked up): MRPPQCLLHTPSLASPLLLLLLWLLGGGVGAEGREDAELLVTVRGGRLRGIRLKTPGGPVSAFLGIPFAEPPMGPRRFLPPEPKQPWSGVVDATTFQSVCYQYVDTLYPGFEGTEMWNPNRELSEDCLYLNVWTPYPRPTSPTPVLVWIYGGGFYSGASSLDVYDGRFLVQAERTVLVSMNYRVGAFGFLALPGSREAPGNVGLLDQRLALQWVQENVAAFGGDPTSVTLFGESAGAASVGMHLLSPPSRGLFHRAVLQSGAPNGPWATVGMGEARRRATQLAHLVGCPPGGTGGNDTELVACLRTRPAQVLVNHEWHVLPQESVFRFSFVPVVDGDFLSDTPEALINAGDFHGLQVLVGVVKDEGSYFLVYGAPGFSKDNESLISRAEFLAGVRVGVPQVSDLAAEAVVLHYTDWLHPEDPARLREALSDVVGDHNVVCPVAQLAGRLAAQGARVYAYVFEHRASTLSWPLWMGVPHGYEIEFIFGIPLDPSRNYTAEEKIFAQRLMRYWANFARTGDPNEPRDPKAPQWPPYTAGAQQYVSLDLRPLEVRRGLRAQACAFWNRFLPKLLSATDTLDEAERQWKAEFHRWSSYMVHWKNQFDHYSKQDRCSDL
Method in brief: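 Read-out is Thiolite Green fluorescence at Ex/Em = 490/520 nm, formed by reaction with thiocholine released when cellular AChE in SH-SY5Y cells hydrolyzes acetylthiocholine. Compounds were preincubated 30 min at 37 C before substrate.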
On the % scale 0 is the no-effect control and ±100 the full control effect.

SMILES	activity change, negative = inhibition	Potency
CCCc1c(OCCCOc2ccc(OCC(=O)O)cc2)ccc(C(C)=O)c1O	1.56% (inactive)	
C=COCCCCO	-7.46% (inactive)	
C[C@@H](O[C@H]1OCCN(Cc2n[nH]c(=O)[nH]2)[C@H]1c1ccc(F)cc1)c1cc(C(F)(F)F)cc(C(F)(F)F)c1	0.625% [at 53.7 µM] (inactive)	
COc1nccnc1NS(=O)(=O)c1ccc(N)cc1	7.21% [at 53.7 µM] (inactive)	
CCCCCCCCCC/C=C/C#N	-1.2% (inactive)	
Cc1ccccc1S(=O)(=O)O	0.86% (inactive)	
CCCCNc1c(C(=O)OCC)c(C)nc2c1cnn2CC	-13.3% [at 53.7 µM] (inactive)	
CCOC(=O)/C=C/c1ccccc1	1.03% (inactive)	
O=C(O)COc1nn(Cc2ccccc2)c2ccccc12	0.775% [at 53.7 µM] (inactive)	
COc1ccccc1OCC1CNC(=O)O1 (stereo not given)	2.76% [at 53.7 µM] (inactive)	
CC(=O)CC(=O)Nc1ccc(C)cc1C	2.75% (inactive)	
CCCCN(CCCC)c1ccc(C(=O)c2ccccc2C(=O)O)c(O)c1	-14.2% (inactive)	
Cc1cc(=O)oc2cc(O)ccc12	-14.6% (inactive)	
Cc1cc(O)cc2c1O[C@](C)(CCC[C@H](C)CCC[C@H](C)CCCC(C)C)CC2	68.9% [at 53.7 µM] (inactive)	
CN1CCC[C@@H]1Cc1c[nH]c2ccc(CCS(=O)(=O)c3ccccc3)cc12	-10.8% [at 53.7 µM] (inactive)	
COC(=O)Nc1nc2ccc(S(=O)c3ccccc3)cc2[nH]1 (stereo not given)		inactive
O=C(O)c1ccccc1OP(=O)(O)O	7.75% [at 53.7 µM] (inactive)	
C=C[Si](C)(C)Cl	-9.61% [at 10.5 µM] (inactive)	
Cc1ccc([N+](=O)[O-])cc1S(=O)(=O)O		inactive
CCC(C)c1ccccc1O (stereo not given)		inactive

SMILES	activity change, negative = inhibition	Potency
CCN(CC)CCN	6.75% [at 53.7 µM] (inactive)	
COc1ccc(C#N)cc1	3.1% (inactive)	
CCCCCC[C@@H](O)C/C=C\CCCCCCCC(=O)OC	-11.9% (inactive)	
CCCCCCCCCCCCC	1.37% (inactive)	
CC(Cl)COP(=O)(OCC(C)Cl)OCC(C)Cl (stereo not given)	0.431% (inactive)	
CCc1ccc(CC)cc1	-0.0857% (inactive)	
CCCc1ccc(O)cc1	4.89% (inactive)	
c1ccc2c(c1)CCc1ccccc1N2		inactive
Cc1cc(Cl)c(C)cc1Cl	2.75% (inactive)	
CCCCCCCCCCO[C@@H]1O[C@H](CO)[C@@H](O)[C@H](O)[C@H]1O	-3.88% (inactive)	
CC(C)(C)CC(C)(C)c1ccc(O)c(Cc2ccc(Cl)cc2Cl)c1	6.7% [at 53.7 µM] (inactive)	
CC[N+](CC)(CC(=O)Nc1c(C)cccc1C)Cc1ccccc1 (tested in a mixture with another compound)	-15.2% [at 53.7 µM] (inactive)	
CCCCOCCOCCOC(=O)CCCCC(=O)OCCOCCOCCCC		inactive
O=C(O)c1ccc(S(=O)(=O)N(Cl)Cl)cc1		inactive
CN(C)c1ccncc1	-6.62% (inactive)	
CC(=O)OCc1ccco1		inactive
O=C(O)CC(C(=O)O)C(CC(=O)O)C(=O)O (stereo not given)		inactive
CC(=O)OCCOCCOCCOC(C)=O		inactive
Cc1c(N)cccc1C(F)(F)F	10.4% [at 53.7 µM] (inactive)	
CCCCC(CC)COCC1CO1 (stereo not given)		inactive

What follows are molecules tested against Acetylcholinesterase (Homo sapiens) (UniProt P22303) (assay: Acetylcholinesterase (AChE) small molecule antagonists: enzyme-based qHTS assay with human liver microsomes (AID 1347399; further: nearly all actives have a fitted effect of over 60% in size)). Details: Potency: qHTS inhibition; outcome: qHTS inhibition; series mostly up to 115 µM; activity change, negative = inhibition: at the top concentration.
Method in brief: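 Recombinant human AChE (50 mU/mL in the enzyme mix) and human liver microsomes (0.25 mg/mL final) were preincubated with compound and NADPH (0.25 mg/mL final) for 30 min at 37 C. Acetylthiocholine/DTNB was then added; thiocholine was read colorimetrically after 10 min at room temperature.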

SMILES	activity change, negative = inhibition	Potency
CCCc1c(OCCCOc2ccc(OCC(=O)O)cc2)ccc(C(C)=O)c1O	-0.141% (inactive)	
C=COCCCCO	-0.746% (inactive)	
C[C@@H](O[C@H]1OCCN(Cc2n[nH]c(=O)[nH]2)[C@H]1c1ccc(F)cc1)c1cc(C(F)(F)F)cc(C(F)(F)F)c1	1.85% [at 53 µM] (inactive)	
COc1nccnc1NS(=O)(=O)c1ccc(N)cc1	-1.3% [at 53 µM] (inactive)	
CCCCCCCCCC/C=C/C#N	0% (inactive)	
Cc1ccccc1S(=O)(=O)O	0.458% (inactive)	
CCCCNc1c(C(=O)OCC)c(C)nc2c1cnn2CC	0% [at 53 µM] (inactive)	
CCOC(=O)/C=C/c1ccccc1	0.0174% (inactive)	
O=C(O)COc1nn(Cc2ccccc2)c2ccccc12	0.31% [at 53 µM] (inactive)	
COc1ccccc1OCC1CNC(=O)O1 (stereo not given)	0.168% [at 53 µM] (inactive)	
CC(=O)CC(=O)Nc1ccc(C)cc1C	0.229% (inactive)	
CCCCN(CCCC)c1ccc(C(=O)c2ccccc2C(=O)O)c(O)c1	6.24% (inactive)	
Cc1cc(=O)oc2cc(O)ccc12		inactive
Cc1cc(O)cc2c1O[C@](C)(CCC[C@H](C)CCC[C@H](C)CCCC(C)C)CC2	0.871% [at 53 µM] (inactive)	
CN1CCC[C@@H]1Cc1c[nH]c2ccc(CCS(=O)(=O)c3ccccc3)cc12	-0.142% [at 53 µM] (inactive)	
COC(=O)Nc1nc2ccc(S(=O)c3ccccc3)cc2[nH]1 (stereo not given)		inactive
O=C(O)c1ccccc1OP(=O)(O)O	1.08% [at 53 µM] (inactive)	
C=C[Si](C)(C)Cl	-5.99% [at 10.5 µM] (inactive)	
Cc1ccc([N+](=O)[O-])cc1S(=O)(=O)O		inactive
CCC(C)c1ccccc1O (stereo not given)		inactive

SMILES	activity change, negative = inhibition	Potency
CCN(CC)CCN	3.02% [at 53 µM] (inactive)	
COc1ccc(C#N)cc1	0.382% (inactive)	
CCCCCC[C@@H](O)C/C=C\CCCCCCCC(=O)OC	-0.171% (inactive)	
CCCCCCCCCCCCC	0.739% (inactive)	
CC(Cl)COP(=O)(OCC(C)Cl)OCC(C)Cl (stereo not given)	0.59% (inactive)	
CCc1ccc(CC)cc1	0.682% (inactive)	
CCCc1ccc(O)cc1	-0.703% (inactive)	
c1ccc2c(c1)CCc1ccccc1N2		inactive
Cc1cc(Cl)c(C)cc1Cl	1.22% (inactive)	
CCCCCCCCCCO[C@@H]1O[C@H](CO)[C@@H](O)[C@H](O)[C@H]1O	-0.458% (inactive)	
CC(C)(C)CC(C)(C)c1ccc(O)c(Cc2ccc(Cl)cc2Cl)c1	0.73% [at 53 µM] (inactive)	
CC[N+](CC)(CC(=O)Nc1c(C)cccc1C)Cc1ccccc1 (tested in a mixture with another compound)	-1.38% [at 53 µM] (inactive)	
CCCCOCCOCCOC(=O)CCCCC(=O)OCCOCCOCCCC		inactive
O=C(O)c1ccc(S(=O)(=O)N(Cl)Cl)cc1		inactive
CN(C)c1ccncc1	-0.458% (inactive)	
CC(=O)OCc1ccco1		inactive
O=C(O)CC(C(=O)O)C(CC(=O)O)C(=O)O (stereo not given)		inactive
CC(=O)OCCOCCOCCOC(C)=O		inactive
Cc1c(N)cccc1C(F)(F)F	1.11% [at 53 µM] (inactive)	
CCCCC(CC)COCC1CO1 (stereo not given)		inactive
